# Assay results taken from publication doi:10.1101/2025.02.07.636106.
# Target: Histone deacetylase 2 (UniProt Q92769)
# Assay: cross-link between two proteins; affinity purification or IP with mass spectrometry; cross-linking mass spectrometry
# Sequence of Histone deacetylase 2 (Q92769 whole entry): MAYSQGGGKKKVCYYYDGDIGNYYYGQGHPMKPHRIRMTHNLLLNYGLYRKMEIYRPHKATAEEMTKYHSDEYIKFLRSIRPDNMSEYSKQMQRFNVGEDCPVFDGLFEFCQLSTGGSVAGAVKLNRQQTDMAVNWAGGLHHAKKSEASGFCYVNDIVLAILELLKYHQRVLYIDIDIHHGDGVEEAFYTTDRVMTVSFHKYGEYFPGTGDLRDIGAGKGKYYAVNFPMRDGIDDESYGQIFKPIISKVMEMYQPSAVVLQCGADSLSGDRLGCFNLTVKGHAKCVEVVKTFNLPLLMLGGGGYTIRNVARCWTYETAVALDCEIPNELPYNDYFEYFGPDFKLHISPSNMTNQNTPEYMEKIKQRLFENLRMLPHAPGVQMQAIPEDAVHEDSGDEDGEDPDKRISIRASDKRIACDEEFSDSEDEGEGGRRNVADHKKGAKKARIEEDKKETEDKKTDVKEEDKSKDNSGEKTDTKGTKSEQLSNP
row,Substance,listed as a hit
1,"Transcriptional repressor p66-beta, Q8WXI9",yes
2,"Methyl-CpG-binding domain protein 3, O95983",yes
3,"ATP-dependent chromatin remodeler CHD4, Q14839",yes
4,"Histone-binding protein RBBP7, Q16576",yes
